Test results: PMC5540273 (PLoS ONE, 2017)

Tests used:
Details in all cases: concentration: 1 μM,replicates: in singlicate; n = 1
[1] = system: CLK2
[2] = system: CLK3
[3] = system: CLK4
[4] = system: CSF1R-autoinhibited
[5] = system: CSF1R
[6] = system: CSK
[7] = system: CSNK1A1L
[8] = system: CSNK1A1
[9] = system: CSNK1D
[10] = system: CSNK1E
[11] = system: CSNK1G1
[12] = system: CSNK1G2
[13] = system: CSNK1G3
[14] = system: CSNK2A1
[15] = system: CSNK2A2
[16] = system: T1, CTK
T1 construct: gene MATK

[17] = system: DAPK1
[18] = system: DAPK2
[19] = system: DAPK3
[20] = system: T2, DCAMKL1
T2 construct: gene DCLK1
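Note: KINOMEscan kinase panel screen.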

SMILES	%Inh [1] [%]	%Inh [2] [%]	%Inh [3] [%]	%Inh [4] [%]	%Inh [5] [%]	%Inh [6] [%]	%Inh [7] [%]	%Inh [8] [%]	%Inh [9] [%]	%Inh [10] [%]	%Inh [11] [%]	%Inh [12] [%]	%Inh [13] [%]	%Inh [14] [%]	%Inh [15] [%]	%Inh [16] [%]	%Inh [17] [%]	%Inh [18] [%]	%Inh [19] [%]	%Inh [20] [%]
CCN(CC)CCOc1ccc(Nc2ncc3cc(-c4c(Cl)cccc4Cl)c(=O)n(C)c3n2)cc1 [SB-601273]	10	0	0	100	99.9	98.4	3	13	39	60	38	0	12	6	9	27	12	0	10	24
O=C(NCCCN1CCOC1=O)c1cnc(NCc2cc(Cl)ccc2Cl)nc1NC1CCCC1	1	0	4	12	32	12	5	34	12	76	0	3	0	16	23	0	3	7	12	28
NC(=O)c1cc(-c2ccccc2)cc2c(C3CCNCC3)c[nH]c12 [GSK301362]	3	14	25	0	53	0	20	0	50	72	3	0	19	31	20	4	23	9	40	14
C[C@@H](Oc1cc(-c2cnn(C3CCNCC3)c2)cnc1N)c1c(Cl)ccc(F)c1Cl	9	1	0	82	93.8	24	0	38	14	6	8	0	0	18	0	13	10	1	15	88
O=C(NCCNc1ccnc(NCc2ccc(F)cc2)n1)c1cc2ccccc2s1 [GSK1379944]	0	19	22	0	9	68	25	0	72	26	32	98.8	9	0	66	0	0	0	81	1
Cl.Cl.Nc1nc(-c2ccc3c(N)n[nH]c3c2)cc(N2CCCC(NC(=O)c3ccccc3)C2)n1 (centres unmarked) [GSK2286775]	15	14	0	0	15	5	4	0	0	24	0	0	21	0	6	6	28	0	13	15
C=CC(=O)Nc1cc2c(Nc3ccc(F)c(Cl)c3)ncnc2cc1OCCCN1CCOCC1 [GW781483]	0	0	4	35	13	5	22	0	0	26	0	1	99.8	27	16	4	0	0	0	15
Cl.Cl.NC[C@H](Cc1ccc(C(F)(F)F)cc1)NC(=O)c1cc(Br)c(-c2ccnc3[nH]ccc23)s1 [GSK1487252]	39	22	57	3	0	0	16	27	55	54	0	8	24	0	14	0	0	0	6	17
Cc1occc1-c1nc(N)c(OC[C@@H](N)Cc2c[nH]c3ccccc23)cc1-c1cc2c(C)n[nH]c2cn1 [GSK1660450]	97.5	80	97.6	0	18	0	71	–	96.6	99.7	79	74	83	76	48	11	64	69	59	24
Cc1ccc2c(-c3ccncc3)c(-c3ccc(F)cc3)nn2c1.Cl [GW461484]	0	0	0	8	0	0	39	–	96.9	99.5	30	27	27	0	0	0	0	7	5	0
Cc1ccc(-n2nc(C(C)(C)C)cc2NC(=O)Nc2ccc(OCCN3CCOCC3)c3ccccc23)cc1 [GW839464]	9	5	0	–	–	3	7	0	1	10	1	0	19	0	4	0	4	1	20	21
CC(C)Nc1cc(-c2ccc3c(N)n[nH]c3c2)nc(N)n1 [GSK2221681]	44	23	63	0	4	0	5	18	34	22	0	2	19	13	28	0	30	42	51	7
C[C@@H]1CCN(C(=O)CC#N)C[C@@H]1N(C)c1ncnc2[nH]ccc12	4	0	0	0	3	0	0	21	–	0	15	0	0	0	0	0	10	0	4	0
CCn1c(-c2nonc2N)nc2c(C#CC(C)(C)O)nc(OCCN)cc21.Cl.Cl [GSK902056]	7	27	20	0	11	0	18	0	0	41	0	0	12	0	46	0	0	0	21	0
CCN(CC)CCCCNc1ncc2cc(-c3c(Cl)cccc3Cl)c(NC(=O)NC(C)(C)C)nc2n1	0	0	0	85	99.2	90.5	0	30	14	61	10	0	0	1	12	15	0	0	0	11
Cc1cc(C(=O)Nc2ccc(Oc3ccc4nc(NC(=O)C5CC5)cn4n3)cc2)nn1-c1ccccc1	1	0	0	0	100	15	0	43	0	1	6	0	0	0	0	0	0	0	10	12
C[C@H]1Oc2cc(cnc2N)-c2c(nn(C)c2C#N)CN(C)C(=O)c2ccc(F)cc21	4	0	22	0	15	0	20	0	35	0	0	27	10	0	0	0	0	83	16	88
CNC(=O)c1ccccc1Sc1ccc2c(/C=C/c3ccccn3)n[nH]c2c1	–	0	0	86	99.9	3	10	23	10	0	0	18	0	0	0	8	0	0	0	31
CN(C)CCOc1ccc(-c2cc(-c3c[nH]nc3-c3ccccn3)ccn2)cc1 [GW835314]	0	5	18	0	6	88	3	11	25	31	14	9	65	0	3	48	13	0	0	0
Cc1cc2cn[nH]c2cc1-c1cccc2c(N)c(C(N)=O)nnc12	11	15	0	0	6	98.3	35	34	22	30	12	13	12	19	5	80	9	3	32	71
Cc1n[nH]c2ccc(-c3cc(OC[C@@H](N)Cc4ccccc4)cnc3-c3ccoc3)cc12.O=C(O)C(F)(F)F.O=C(O)C(F)(F)F [GSK507358]	54	23	60	0	17	0	94.4	–	98	99.9	71	90.6	91.7	10	8	0	0	0	13	0
Nc1nc(Nc2ccccc2)cc(-c2ccc3c(N)n[nH]c3c2)n1 [GSK2225749]	40	0	80	0	0	0	10	21	15	0	2	0	13	34	24	0	34	49	62	12
Cl.Oc1cc(-c2nc(-c3ccccc3)[nH]c2-c2ccncc2)ccc1Cl [SB-386023]	0	24	11	0	2	1	25	41	71	77	0	0	16	11	30	38	0	0	0	34
CN(C)CC(O)COc1ccc(Nc2nccc(-c3cnn4nc(N5CCOCC5)ccc34)n2)cc1 (centres unmarked) [GW767488]	96.6	11	88	15	32	24	15	92.2	41	29	16	50	10	97.1	98.7	1	59	46	68	72
Cl.Cl.NC[C@H](CC1CCCCC1)NC(=O)c1cc(Br)c(-c2ccnc3[nH]ccc23)s1 [GSK1581427]	71	57	69	0	48	0	42	53	86	85	6	26	40	55	0	0	71	12	19	16
COc1ccc(C[C@@H](CN)NC(=O)c2cc(Br)c(-c3ccnc4[nH]ccc34)s2)cc1.Cl.Cl [GSK1389063]	91.4	77	95.2	0	56	0	81	88	90	95.9	33	79	73	57	64	2	26	13	18	64
CC(C)N1C(=O)Cc2cc(Nc3ncc(C(F)(F)F)c(NCc4cccc(S(C)(=O)=O)c4)n3)ccc21	34	0	38	0	8	14	2	0	0	0	0	19	0	55	82	64	22	20	20	30
